# Measured values from PubChem BioAssay AID624297 (National Center for Advancing Translational Sciences (NCATS), 2012).
# Screen size: about 340,000 compounds; about 6,200 (1.8%) were called active. A call without a number means that no potency is given here. Another 10% or so got no clear call; they are omitted. The call rests on the fitted dose curve; in most records, active means well fitted activation curve with a large enough effect; inconclusive means small, poorly fitted or top-dose-only effect; inactive means no such curve, though single readings can be large or run the other way. For the sample, actives were picked, then their nearest neighbours and some compounds at random.
# Test: A quantitative high throughput screen for small molecules that induce DNA re-replication in SW480 colon adenocarcinoma cells. Further: nearly all actives have a fitted effect of over 55% in size.
# Details: Hoechst DNA content imaging, 48 h; series mostly up to 46.1 µM
# Summary of the method: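 Cells (250 per well) received 23 nL compound or DMSO by pin tool and were kept 48 hr at 37 C, 5% CO2. Nuclei were then stained with Hoechst for 40 min and scanned for DNA content.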
# Potency means the concentration at half of the fitted maximal effect.
SMILES,Potency,re-replication activation
CCOc1ccc(NC(=O)CSc2nc3ccccc3c(=O)n2Cc2cccs2)cc1,1.64 µM (active),–
CC(=O)Nc1nonc1-c1nc2ccccc2n1Cc1ccccn1,inactive,–
CCC(=O)Nc1ccc(C(=O)N2CCN(C(=O)c3ccco3)CC2)cc1,inactive,–
Cc1cccc(Nc2nc(-c3ccccc3)cs2)n1,inactive,–
COc1cc(C#Cc2ccc3cc(CCCO)oc(=O)c3c2)cc(OC)c1,3.26 µM (active),–
CC1CCCN(C(=O)Cn2c(=O)oc3cc(S(=O)(=O)N4CCCCC4C)ccc32)C1 (centres undefined),inactive,–
Cc1cccn2c(=O)c3cc(C(=O)NC4CCCCC4)sc3nc12,inactive,–
O=C(CCCCCCCC(=O)N1CCCCC1)N1CCCCC1,inactive,–
Cc1cc(NC(=O)CN2C(=O)NC(CC(C)C)C2=O)no1 (centres undefined),inactive,–
COC(=O)C1=C(C)N(C)C(=S)NC1c1ccccc1 (centres undefined),inactive,–
COc1ccc(-c2onc(C)c2-c2ccc3c(c2)OCCO3)c(O)c1,14.6 µM (active),–
Cc1cccc(C)c1NC(=O)CN(C)C(=O)CCC(=O)c1ccccc1,inactive,–
CC(C)(C)c1nnc2sc(SCC(O)=C(C#N)c3nc4ccccc4[nH]3)nn2c1=O,inactive,–
Cc1ccc(S(=O)(=O)N2CCOCC2)cc1NC(=O)COC(=O)c1cnccn1,inactive,–
CC(C)C[C@H]1CN([C@@H](CC(C)C)CN2CCC[C@@H]2CN2C(=O)C(=O)NC[C@@H]2Cc2ccccc2)C(=O)C(=O)N1CCc1ccccc1,inactive,–
O=C(NN=Cc1ccccc1O)NN=Cc1ccccc1O,16.4 µM (active),–
Cc1cc(N2CCN(c3ccccc3)CC2)nc(N2CCOCC2)n1,inactive,–
Cc1ccc(C(=O)NCC(c2cccs2)N(C)C)cc1S(=O)(=O)N1CCOCC1 (centres undefined),inactive,–
Cc1cc(C)nc(SCC(=O)c2ccc(Cl)cc2)n1,inactive,–
COc1ccc(/C=N/NC(=O)C(C)N(c2ccc(OC)cc2)S(C)(=O)=O)cc1 (centres undefined),18.4 µM (active),–
COc1ccccc1C(=O)CSc1cccc[n+]1[O-],inactive,–
CCN(CC(=O)Nc1c(F)cccc1F)C(=O)Cc1cccs1,inactive,–
Cc1ccc(OCCCn2c(=O)oc3ccccc32)cc1,inactive,–
C/C(=N\NC(=O)c1ccoc1C)c1ccccc1O,2.31 µM (active),–
Cc1cc(C)nc(SCC(=O)N(C)C)n1,inactive,–

SMILES,Potency,re-replication activation
COc1cc2[nH]c(O)c(C=O)c2cc1OC,inactive,–
O=[N+]([O-])c1ccccc1NCc1ccc(Cl)cc1,inactive,–
OCC1(CO)CC2(C1)CC(CO)(CO)C2,inactive,–
Cc1ccsc1C(=O)N/N=C/c1ccc([N+](=O)[O-])cc1,inactive,–
CC(C)C(=O)N1CCN(c2nc(-c3ccccc3)c3c(c2C#N)CC(C)(C)OC3)CC1,inactive,–
COC(=O)c1ccc(C)c(NC(=O)Cn2c(C)csc2=O)c1,inactive,–
Cc1cccc(N2O[C@H]3C=CC2CCCC3)n1,inactive,–
CCC(=O)c1ccc(OCC(=O)Nc2ccc3nc(C)sc3c2)cc1,inactive,–
C=CCC[C@H](Cc1ccc(F)cc1)C(=O)OC[C@@H](NC(=O)[C@@H](CC=C)CC(=O)N[C@H](CO)Cc1ccccc1)C(C)(C)C,inactive,–
CC(=O)Nc1ccc(S(=O)(=O)Nc2ccc(N3CCCCC3)cc2)cc1,inactive,–
COc1ccc(/C=C/C(=O)Nc2cccnc2)cc1OC,inactive,–
CCOC(=O)C1=CN(Cc2ccc(Br)cc2)S(=O)(=O)NC1C (centres undefined),inactive,–
CCC(=O)/C(=C(/O)c1ccccc1)c1nc2ccccc2[nH]1,inactive,–
C#CCOCCOCCOCCNc1nc(N2CCN(C(=O)Cn3cc(CCO)nn3)CC2)nc(N2CCN(C(=O)[C@H](CCCCN)n3cc(CCCC)nn3)CC2)n1,–,7.81% [at 9.22 µM] (inactive)
CC[C@]1(C(=O)OC)[C@H]2C(=O)N(Cc3ccccc3)C(=O)[C@H]2[C@H]2CN=C(SCc3ccccc3)N21,inactive,–
Cc1ccc(S(=O)(=O)c2nnn3c2nc(N2CCN(c4ccccn4)CC2)c2ccccc23)cc1,inactive,–
Cc1cc(-c2ccc(C)c(S(=O)(=O)NCCCN(Cc3ccccc3)C(C)C)c2)on1,18.4 µM (active),–
CCOC(=O)C1=C(CN2CCCCCC2)NC(=O)NC1c1cccc([N+](=O)[O-])c1 (centres undefined),inactive,–
O=[N+]([O-])c1ccc(N=NNc2ccc([N+](=O)[O-])cc2)cc1,inactive,–
C=CCN(CC=C)S(=O)(=O)c1ccc(C(=O)Nc2sc3c(c2C(N)=O)CCCCC3)cc1,9.2 µM (active),–
Cn1c(N)c(C(=O)COC(=O)c2ccc3ccccc3c2)c(=O)n(C)c1=O,inactive,–
CC[C@]1(C(=O)OC)[C@H]2C(=O)N(Cc3ccccc3)C(=O)[C@H]2[C@H]2CN=C(SCc3ccc(C#N)cc3)N21,–,-4.58% [at 9.22 µM] (inactive)
CC(C)c1nccn1S(=O)(=O)c1cc([N+](=O)[O-])ccc1Cl,inactive,–
O=[N+]([O-])c1ccccc1/C=C/CN1CCCC(CO)C1 (centres undefined),inactive,–
Cc1ccc(/C=N/NC(=S)Nc2cccc(S(=O)(=O)N(C)C)c2)o1,23.1 µM (active),–

SMILES,Potency,re-replication activation
O=C(NN=Cc1ccc([N+](=O)[O-])cc1)C1CC1,inactive,–
CCCSc1ccc([C@H]2N[C@@](Cc3ccccc3)(C(=O)OC)[C@H]3C(=O)N(C)C(=O)[C@@H]23)cc1,inactive,–
C=CC(=O)Nc1ccc(Nc2ccnc(Nc3ccc(N4CCN(C)CC4)cc3)n2)cc1,inactive,–
O=C(NCCC1CCCCN1S(=O)(=O)c1cccs1)C(=O)Nc1ccc(F)cc1F (centres undefined),11.2 µM (active),–
CC(=O)c1cc(CN2CCC(C(=O)Nc3cccc(-c4cscn4)c3)CC2)cs1,inactive,–
COc1ccc(CCNC(=O)Cn2c(=O)n(CC3CCCO3)c(=O)c3ccccc32)cc1OC (centres undefined),inactive,–
Cc1ccc(S(=O)(=O)NC[C@H]2O[C@@H](n3cnc4c(N)ncnc43)[C@H](O)[C@@H]2O)s1,inactive,–
CN1c2ccc(C=O)c3c(C=O)ccc(c23)N(C)C1(C)C,3.26 µM (active),–
COC1=CC(=O)OC(C)(c2ccccc2)C1 (centres undefined),inactive,–
O=[N+]([O-])c1cc2ccccc2nc1-c1ccccc1,inactive,–
COc1cc(C(=O)N2CCN(S(=O)(=O)c3ccc(C(C)C)cc3)CC2)ccc1OCC(=O)N1CCOCC1,inactive,–
c1ccc(C(=NNc2nc3ccccc3s2)c2ccccn2)cc1,0.259 µM (active),–
C[C@@H]1ON(C)[C@H]2C[C@H]3c4cc(N5CCN(C)CC5)ccc4CCN3C(=O)[C@@H]12,inactive,–
CC1=Nn2c(nnc2-c2ccccc2)SC1,inactive,–
CCCn1c(=O)c(-c2ccccc2)c(O)c2ccccc21,inactive,–
O=C(CSc1nc2ccccc2c(=O)n1Cc1ccc(F)cc1)NCC1CCCO1 (centres undefined),inactive,–
Cc1ccc(NC(=O)Cn2cnc3c(OCc4ccccc4)ncnc32)cc1C,inactive,–
Cc1ccccc1OC/C(O)=C(\C#N)c1nc2ccccc2[nH]1,inactive,–
Nc1c(C(=O)NCc2ccccc2)sc2nc3c(cc12)C(=O)CCC3,inactive,–
Cc1cc(C(=O)Nc2c(C)n(C)n(-c3ccccc3)c2=O)cs1,inactive,–
Cc1cc(N/N=C\c2ccc(Br)cc2)nc(-n2nc(C)cc2C)n1,8.2 µM (active),–
Nc1nc(-c2sc3nc4c(cc3c2N)CCCC4)nc(N2CCOCC2)n1,10.3 µM (active),–
Cc1ccc(CCC(=O)Nc2ncc(Cc3cc(Cl)ccc3Cl)s2)o1,1.64 µM (active),–
O=C(N[C@H]1C/C=C\C(c2cccc(F)c2)N(Cc2ccccc2)C(=O)C1)OCC1c2ccccc2-c2ccccc21 (some centres undefined),inactive,–
CCOC(=O)CSC1=C(C#N)C(c2sccc2C)CC(=O)N1 (centres undefined),5.01 µM (active),–

SMILES,Potency,re-replication activation
O=C(COC(=O)c1ccc(Br)o1)NC12CC3CC(CC(C3)C1)C2,inactive,–
CCS(=O)(=O)Nc1ccc(C2=NN(S(=O)(=O)c3ccc(F)cc3)C(c3ccco3)C2)cc1 (centres undefined),inactive,–
COc1cccc(CNC(C)C(=O)Nc2ccc(S(=O)(=O)N3CCCC3)cc2)c1 (centres undefined),inactive,–
OCC1(CCOc2ccccc2)CCN(Cc2cn[nH]c2-c2ccccc2)CC1,inactive,–
O=C(Nc1ccc(S(=O)(=O)N2CCOCC2)cc1)C1CCN(S(=O)(=O)c2ccc(Cl)cc2)CC1,inactive,–
CCC(=O)NC(Nc1nc2ccc(C)cc2s1)(C(=O)OC)C(F)(F)F (centres undefined),inactive,–
CC1(C)CC(=O)C(C2c3ccccc3S(=O)(=O)c3ccccc32)C(=O)C1,4.11 µM (active),–
O=C(Nc1cccc(-c2cscn2)c1)C1CCN(Cc2ccsc2)CC1,inactive,–
COc1cc(NC(=O)COC(=O)c2ccc([N+](=O)[O-])s2)cc(OC)c1OC,inactive,–
O=C1C2C3C=CC(C3)C2C(=O)N1c1ncc([N+](=O)[O-])s1 (centres undefined),inactive,–
COCC(=O)N=Nc1c(O)[nH]c2ccccc12,inactive,–
COc1ccc(COC(=O)NC(C(=O)O)c2ccccc2)cc1 (centres undefined),inactive,–
C=CCn1c(SCC(=O)NCC2CCCO2)nc2sc(C)c(C)c2c1=O (centres undefined),inactive,–
N#Cc1nc(-c2cccc3ccccc23)oc1N,inactive,–
O=C(Nc1cccc2ncccc12)c1ccc(-c2ccc(Cl)cc2Cl)o1,inactive,–
Cc1cc(C(=O)N/N=C/c2ccccn2)c2ccccc2n1,inactive,–
CCOc1cc2c(cc1OCC)C(C(=O)O)C(c1ccc(OC)c(O)c1)N(C)C2=O (centres undefined),–,-13.5% [at 9.22 µM] (inactive)
Cc1ccc(S(=O)(=O)N(CC(=O)Nc2cccc([N+](=O)[O-])c2)Cc2ccc(Cl)cc2)cc1,8.2 µM (active),–
CC1CN(C(=O)c2ccc([N+](=O)[O-])s2)CC(C)O1 (centres undefined),inactive,–
Cc1cc(Cl)ccc1OCCCC(=O)NCc1ccncc1,inactive,–
COc1cc(OC)cc(-c2c(C#Cc3ccsc3)c3cc(-c4ccc(OC)cc4F)ccc3n2C)c1,inactive,–
Cc1nnc(OCC(=O)NCCC2=CCCCC2)c2ccccc12,16.4 µM (active),–
COc1ccc(C(CNC(=O)COc2ccccc2OC)N2CCCCC2)cc1 (centres undefined),inactive,–
CN(CC(=O)O)C(=O)c1ccccc1,inactive,–
